Screens from PubChem BioAssay.
LDHA block: inhibitors of human lactate dehydrogenase A; P00338; purified LDHA, NADH/diaphorase-resazurin fluorescence; active compounds read low; activity change, % (values are at about 110 or 230 µM); 480,000 compounds, 0.15% hits; AID 1347041; in the data active means activity change below about -30%; inconclusive means mostly about -25% to -30%;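 further: plate controls were DMSO wells for no effect and wells without enzyme for full effect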
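Remaining NADH was detected by diaphorase (0.133 mg/mL) converting 37 µM resazurin to fluorescent resorufin, read at 0 and 20 minutes. The preceding 5-minute room-temperature reaction used 2 nM LDHA, 0.2 mM sodium pyruvate and 0.06 mM NADH at pH 7.4.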
D2 PAM-1: human D2 receptor positive allosteric modulation; DiscoveRx D2 beta-arrestin cells, luminescence, 90 min; 100% = 57 uM dopamine signal; potentiation, % (concentration not given with the values); 360,000 compounds, 0.23% hits; P14416; AID 624464; in the data active means potentiation above about 50%; inconclusive means mostly about 30% to 49%
Target sequence (P14416 whole entry, looked up): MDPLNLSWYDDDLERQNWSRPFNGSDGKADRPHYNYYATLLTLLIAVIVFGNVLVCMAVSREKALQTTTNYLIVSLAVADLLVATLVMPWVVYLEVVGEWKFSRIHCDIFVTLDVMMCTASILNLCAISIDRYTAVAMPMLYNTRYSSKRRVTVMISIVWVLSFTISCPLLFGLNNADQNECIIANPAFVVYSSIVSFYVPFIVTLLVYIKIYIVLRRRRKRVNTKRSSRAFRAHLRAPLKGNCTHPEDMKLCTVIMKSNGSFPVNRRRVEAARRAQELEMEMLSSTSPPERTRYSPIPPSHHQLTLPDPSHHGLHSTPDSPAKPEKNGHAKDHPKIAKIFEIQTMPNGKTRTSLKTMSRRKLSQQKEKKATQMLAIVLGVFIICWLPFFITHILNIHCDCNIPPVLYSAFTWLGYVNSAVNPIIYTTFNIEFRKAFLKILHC
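PathHunter D2 cells, attached overnight at 37 deg C, received compound in DMSO plus dopamine at EC20 (50 nM final) for 90 min at 37 deg C. Beta-arrestin recruitment was read as luminescence after 1 h with detection reagent at ambient temperature.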
D2 ag-1: activates the human D2 dopamine receptor. 340,000 compounds, 0.53% hits. P14416. HEK293 T-REx D2 cells, calcium flux agonist mode. activation, % at 2 µM. AID 485358;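 active means activation over 3 SD above normal in the single-dose calcium agonist read, cut at about 30% in these data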; further: 0% is about no effect
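HEK293 Trex D2 cells, tetracycline-induced, o/n 30 C 5% CO2; no-wash Ca dye, RT 30–90 min; 10-cycle baseline, 23 nl cpd added, kinetic Ca read 180 s; agonist hits = positive Ca response.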
D2 antagonist: antagonists of human D2 dopamine receptor; P14416; HEK293 TREx D2 cells, calcium flux, dopamine EC80; inhibition, % at 10 µM; 340,000 compounds, 2% hits; in the data active means inhibition above about 30%; inactive means below that, where a call was filed; further: 0% is about no effect
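In this primary screen, negative modulation is detected by tracking calcium flux after an EC80 dopamine challenge in inducible HEK293 T-REx D2 cells preexposed to test compound for 180 s.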
D2 PAM-2: positively modulates the human D2 dopamine receptor allosterically. HEK293 T-REx D2, calcium flux, EC20 dopamine potentiation. potentiation, % at 10 µM. 340,000 compounds, 0.34% hits;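 active means potentiation over 3 SD above the plate norm, cut at about 30% in these data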; further: 0% is about no effect
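Using a no-wash calcium dye in inducible, force-coupled HEK293 Trex cells expressing D2, we tracked fluorescence each second for 180 s after compound, then for 180 s after EC20 dopamine to detect augmented signalling.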
D2 ag-2: activates the human D2 dopamine receptor; P14416; DiscoveRx PathHunter D2 beta-arrestin, luminescence, 90 min; 100% = 57 uM dopamine signal; activation, % (no concentration beside the values); 360,000 compounds, 0.084% hits; AID 624465; in the data active means activation above about 40%; inconclusive means between about 15% and that limit
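Agonist mode: compounds alone added to overnight-plated D2 PathHunter cells for 90 min at 37 C, with 57 uM final dopamine (EC100) defining full response. Beta-arrestin recruitment detected by chemiluminescent reagent, read after 1 h at ambient temperature.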
The depositor's hits bear a star; ? = inconclusive; nt = not tested or not shown. An excerpt weighted towards active compounds, which were near 2.1% of everything screened.

SMILES	LDHA block	D2 PAM-1	D2 ag-1	D2 antagonist	D2 PAM-2	D2 ag-2
CC(C)[C@@H](C(=O)OCC(=O)Nc1ccc2c(c1)OCO2)N1C(=O)c2ccccc2C1=O	-1.5	-15.1	-1.0	46.3*	1.2	0.9
O=C1CC(N2CCOCC2)C(=O)N1c1ccccc1Cl (stereo not given)	-9.5	-1.8	0.3	-11.2	56.8*	-4.7
CCOC(=O)C1CCCN(C(=O)c2cc(-c3ccc(F)cc3)nc3ccccc23)C1 (stereo not given)	-4.4	-2.0	0.3	47.3*	5.1	-1.1
Cc1ccc(OCCCN(C)C)c(Br)c1	-22.5	-18.5	-0.3	37.4*	8.3	-2.0
O=C1CC(N2CCN(c3ccccc3)CC2)C(=O)N1c1ccc2c(c1)OCCO2 (stereo not given)	1.7	-16.4	0.4	37.9*	-5.9	-2.9
COC(=O)CNC(=O)c1cccs1	-0.4	4.9	0.5	65.9*	-7.6	-2.3
O=c1cc(CN2CCN(S(=O)(=O)c3ccc(Cl)cc3)CC2)c2cc(Cl)c(O)cc2o1	2.5	nt	nt	nt	nt	nt
CCc1cc2ccc(C)cc2nc1SCC(=O)c1ccc(NC(C)=O)cc1	3.0	2.6	1.1	9.2	-2.3	2.4
CCN(CC(=O)NCc1ccc(Cl)cc1)C(=O)COc1cccc(Cl)c1	2.9	-62.1	0.7	33.1*	-9.0	-6.4
O=C(Nc1cccnc1)c1ccc(CN2CCc3ccccc3C2)cc1	1.1	-36.5	2.8	65.8*	-23.3	-0.8
COc1ccccc1N1CCN(C2CCCN(Cc3cc(F)cc(F)c3)C2)CC1 (stereo not given)	-10.4	-4.1	0.5	40.9*	0.3	-4.0
COc1ccc(CCN2C(=O)CC(N3CCOCC3)C2=O)cc1 (stereo not given)	3.7	3.3	nt	nt	nt	1.8
COc1ccccc1N1CCN(C2CCN(C(=O)c3cc(OC)c(OC)c(OC)c3)CC2)CC1	-9.0	-10.6	3.3	4.2	-16.4	2.9
CCOc1cc(C=O)ccc1OCCSc1ccc(C)cc1	-6.8	2.2	0.7	39.6*	-8.3	-3.5
N/C(=N\OC(=O)c1ccco1)c1ccc(Br)cc1	-2.6	52.0*	2.5	-8.0	-6.6	9.7
Cc1noc(-c2ccc(Cl)cc2)c1C(=O)O/N=C(\N)c1ccc(C(C)(C)C)cc1	-7.6	150.7*	nt	nt	nt	47.1*
Cc1ccc(NC(=O)c2ccc(CN3CCc4ccccc4C3)cc2)cc1	0.9	-40.7	1.0	16.6	-17.0	-8.6
COCCn1nnnc1C(c1ccc(O)c(OC)c1)N1CCc2ccccc2C1 (stereo not given)	9.0	-1.3	0.9	43.6*	-18.3	1.9
CCCCNC(=S)N(C)/N=C/c1ccc(N(CC)CC)cc1	5.9	nt	nt	nt	nt	nt
COc1ccc(OC)c(NC(=O)C2CC(/C=C/c3ccccc3)=NO2)c1 (stereo not given)	-1.4	-1.5	32.6*	-20.2	-11.3	1.9
CCOc1ccc(N2CC(C(=O)Nc3ccc(S(=O)(=O)Nc4nccs4)cc3)CC2=O)cc1 (stereo not given)	-7.8	16.9	0.6	31.9*	2.2	-1.5
COc1ccc(C(=O)c2cnc3ccccc3c2-c2ccccc2)cc1	-5.1	-7.1	-0.3	13.5	26.0	-0.6
CCOCCCN(C)C1CCN(C(=O)c2oc3ccccc3c2NC(=O)Cc2ccc(F)cc2)CC1	-1.6	-36.4	0.7	-13.1	-21.5	-2.6
Cc1ccc(C(=O)O/N=C(\N)c2ccc(Br)cc2)cc1	-2.4	27.7	0.9	33.6*	-21.8	?
Cc1ncc(C(=O)O)c(C(=O)O)c1N	-0.1	-18.0	0.3	-30.6	35.4*	7.5
SMILES	LDHA block	D2 PAM-1	D2 ag-1	D2 antagonist	D2 PAM-2	D2 ag-2
CCCCN(C)CCNC(=O)c1cc2c(-c3ccccc3F)nn(C)c2s1	-3.4	-12.7	32.2*	24.3	-15.8	3.5
CCC1CCc2sc(C(=O)NC3CCN(Cc4ccccc4)CC3)cc2C1 (stereo not given)	-2.4	-35.0	0.7	76.8*	-2.0	-2.4
Cc1ccc(NC(=O)C(C#N)C(=O)CCC(C)C)c(C)c1 (stereo not given)	-0.4	nt	nt	nt	nt	nt
COc1cccc(S(=O)(=O)Nc2cccc(C(=O)N3CCOCC3)c2)c1	-0.9	-17.0	0.1	36.1*	1.0	-3.6
N/C(Cc1ccc([N+](=O)[O-])cc1)=N\OC(=O)c1ccc([N+](=O)[O-])cc1	-3.5	61.5*	0.0	-1.3	11.6	42.4*
O=C(O)CCCC(=O)Nc1nc2n(n1)C(c1ccc(F)cc1)CC(c1ccc(Cl)cc1)N2 (stereo not given)	1.2	-9.1	-0.8	32.3*	-8.1	-2.5
COc1ccc(CN(C(=O)c2ccc(C#N)cc2)C(C)C2CC2)cc1 (stereo not given)	-7.2	nt	nt	nt	nt	nt
O=C(NC1CCN(Cc2ccccc2)CC1)c1cccc(S(=O)(=O)Nc2ccc(Br)cc2)c1	-2.5	-31.9	1.0	34.1*	-16.8	2.7
O=C1C(=C2SCCS2)CCc2ccccc21	62.8	nt	nt	nt	nt	nt
CCOc1ccccc1CN1CCCCCC1c1sccc1C (stereo not given)	-30.8*	nt	nt	nt	nt	nt
O=C1C(=O)c2ccccc2C(O)=C1c1cccc([N+](=O)[O-])c1	2.4	-19.4	0.6	48.1*	11.7	-9.6
COC(=O)/C(=C/c1cccc([N+](=O)[O-])c1)NC(=O)c1ccc(OC)cc1	-1.7	2.0	-0.5	9.8	6.4	-0.3
COCCNC(=S)N/N=C(\C)c1ccc2cc(OC)ccc2c1	2.7	-4.5	-0.8	3.3	4.6	-5.1
Cc1cc(C)cc(NC(=O)c2ccc(CN3CCc4ccccc4C3)cc2)c1	-5.0	-12.5	-0.6	-27.4	-18.0	1.2
Cc1cc2nc3s/c(=C/c4ccc(-c5ccccc5C(=O)O)o4)c(=O)n3c2cc1C	4.3	-11.5	69.6*	33.8*	-6.4	-7.0
Cc1nc2cc(NC(=O)c3cc(S(=O)(=O)N(C)c4ccccc4)ccc3Cl)ccc2o1	-21.9	nt	nt	nt	nt	nt
O=C(N/N=C/c1ccco1)c1cc(-c2ccccc2)nc2ccccc12	-16.8	-35.5	-0.1	36.9*	-19.6	-3.3
O=C(C1CC1)N1CCc2cc(Br)cc(S(=O)(=O)N3CCN(c4ccccn4)CC3)c21	-5.1	9.8	1.4	46.4*	-0.5	-2.0
CNC(=S)N1N=C(c2ccc(OC)cc2)CC1c1ccccc1Cl (stereo not given)	-7.0	0.7	-0.1	33.5*	7.4	-1.8
CCOc1cccc(Cn2c(=O)c3sccc3n(CC(=O)N(C)C3CCCCC3)c2=O)c1	-7.4	nt	nt	nt	nt	nt
CC1CCN(CCCCOc2cccc(Br)c2)CC1	-13.8	-47.1	-0.4	91.8*	-29.0	-3.7
c1ccc(Cn2nnc3c(N4CCCCCC4)ncnc32)cc1	1.4	4.3	-0.5	8.7	4.7	0.4
Cc1sc(NC(=O)C(C)C)c(C#N)c1C	-0.1	nt	nt	nt	nt	nt
Cc1cc(SCC(=O)Nc2ccc(F)c(F)c2F)nc2ccccc12	-34.2*	nt	nt	nt	nt	nt
